Here are results for 27 compounds from PubChem BioAssay (NCATS).

The nature of assay [1]: P-glycoprotein substrates identified in KB-3-1 adenocarcinoma cell line, qHTS therapeutic library screen (AID 1346986). Note: nearly all actives have a fitted effect of over 60% in size.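 Note: potency is for cytotoxicity meaning loss of cell viability.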 A digest of the protocol: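 Compounds were tested in dose-response against KB-3-1 and KB-8-5-11 cells at 37 degree C for 72 h, and viability was measured by luminescence. AC50 values came from curve fitting with class-based activity calls.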
In general terms: Quantitative high-throughput screening tests each substance at several concentrations.

A short description of assay [2]: P-glycoprotein substrates identified in KB-8-5-11 adenocarcinoma cell line, qHTS therapeutic library screen (AID 1346987). For activity change, negative = cytotoxicity: series mostly up to about 44 µM; % is set by controls: 0 for no effect and ±100 for the full control effect. Note: nearly all actives have a fitted effect of over 65% in size. In short, it runs like this: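 P-gp-mediated resistance screen: KB-8-5-11 cells treated 72 h with compounds in dose-response. CellTiter-Glo viability.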

Each structure is given as a SMILES string. Values joined by “and” are separate entries in the source; they are usually repeats but may differ in a detail not shown here. Identical values can stand only once. Inconclusive results are not listed. A number with no mark means an inactive call. Active and inactive are the calls of the source. Calls come from the whole dose curve; as a rule, active = well fitted curve in the direction sought with a large enough effect; inconclusive = small, poorly fitted or top-dose-only effect, or another doubt; inactive = no such curve, though single readings can be large; an effect the other way counts as inactive or inconclusive.
Potency is the fitted concentration of half-maximal effect.

With `CC1(C=O)CC[C@]2(C(=O)O[C@@H]3O[C@H](CO)[C@@H](O)[C@H](O)[C@H]3O)CC[C@]3(C)C(=CCC4[C@@]5(C)C[C@H](O)[C@H](O[C@@H]6OC[C@@H](O)[C@H](O)[C@H]6O)[C@@](C)(CO)C5CC[C@]43C)C2C1` (some centres undefined), the outcome in assay [1] and in assay [2] was “inactive [at 9.29 µM]” throughout.
Take `CNC(=O)c1cccc(-c2ccc3c(N4CCOC[C@@H]4C)nc(N4CCOC[C@@H]4C)nc3n2)c1`: the Potency is 0.92 µM (active) in assay [1]; 366 nM (active) and 580 nM (active) in assay [2].
In the case of `CC(CO)C1CCC2(C)CC3C(CO)CC(O)C3C(C)(O)C/C=C/12` (centres undefined), the Potency result in assay [1] and in assay [2] was “inactive” throughout.
With `NC(=O)c1csc(C2OC(CO)C(O)C2O)n1` (centres undefined), the Potency entry in assay [1] and in assay [2] was “inactive” in each case.
Turning to `N#Cc1c(Oc2ccc(F)c(NC(=O)Cc3cccc(C(F)(F)F)c3)c2)ccc2nc(NC(=O)C3CC3)sc12`, the Potency in assay [1] was 6.51 µM (active); in assay [2] it was 7.31 µM (active).
With `O=C1OCc2cc3cccc(O[C@@H]4O[C@H](CO)[C@@H](O)[C@H](O)[C@H]4O)c3c(O)c21`, the Potency entry in assay [1] and in assay [2] was “inactive” in each case.
For the compound `C=C1[C@H](OC(C)=O)[C@H]2[C@@H](OC(C)=O)[C@](C)(OC(C)=O)C[C@]2(OC(C)=O)C(=O)[C@H](C)/C=C/C(C)(C)C(=O)[C@H](OC(=O)C(C)CC)[C@H]1OC(C)=O` (some centres undefined), the Potency entry in assay [1] and in assay [2] was “inactive” in each case.
Regarding `O=C(/C=C/c1ccccc1)OC[C@]12O[C@H]1[C@@H](O)[C@@H]1C=CO[C@@H](O[C@@H]3O[C@H](CO)[C@@H](O)[C@H](O)[C@H]3O)[C@@H]12`, the Potency result in assay [1] and in assay [2] was “inactive” throughout.
In the case of `C[C@@H]1O[C@@H](OC[C@H]2O[C@@H](OC(CCCCc3ccc(O)cc3)CCc3ccc(O)cc3)[C@H](O)[C@@H](O)[C@@H]2O)[C@H](O)[C@H](O)[C@H]1O` (some centres undefined), the Potency entry in assay [1] and in assay [2] was “inactive” throughout.
Regarding `C[C@@H](O)[C@H](NC(=O)c1ccc(C#Cc2ccc(CN3CCOCC3)cc2)cc1)C(=O)NO`, the Potency result in assay [1] and in assay [2] was “inactive” in each case.
Take `CC12CCC3c4ccc(O)cc4CCC3C1CC(OC1OC(C(=O)O)C(O)C(O)C1O)C2O` (centres undefined): the Potency entry in assay [1] and in assay [2] was “inactive” throughout.
On to `CCS(=O)(=O)N1CCN(c2ccc(Nc3ncc(C(N)=O)c(NC4CC4)n3)cc2)CC1`, for which the Potency in assay [1] is 4.61 µM (active); in assay [2] it was 7.31 µM (active).
As for `CC1=C2C[C@H]3O[C@@]3(C)CCC3O[C@@]3(C)C[C@@]2(O)OC1=O` (some centres undefined), the Potency result in assay [1] and in assay [2] was “inactive” each time.
In the case of `C=CC(C)(CC/C=C(\C)C(=O)OC)OC1OC(COC(=O)CC(C)(O)CC(=O)O)C(OC2OC(CO)C(O)C(O)C2O)C(O)C1O` (centres undefined), the Potency result in assay [1] and in assay [2] was “inactive” each time.
Consider `Cc1ccc(-c2ccc3c(ccc4sc5c(c43)NC[C@@H](C)NC5=O)n2)cn1`, for which the Potency entry in assay [1] and in assay [2] was “inactive” each time.
For the compound `COc1nc2sc(C(=O)NC3CC3)c(N)c2c(C)c1Cl`, the Potency result in assay [1] and in assay [2] was “inactive” throughout.
Consider `Cc1cc(Cl)ccc1COc1ccnn1-c1cc(C(=O)O)ccn1`, for which the Potency result in assay [1] and in assay [2] was “inactive” in each case.
Take `O=C(O)CCCCCC[C@H]1C(=O)NC(=O)N1CC[C@@H](O)C1CCCCC1`: the Potency result in assay [1] and in assay [2] was “inactive” throughout.
In the case of `Cn1c(=O)n(-c2ccc(C(C)(C)C#N)cc2)c2c3cc(C#Cc4cccnc4)ccc3ncc21`, the figures for the Potency in assay [1] and in assay [2] were 0.126 µM (active) and 0.0893 µM (active), respectively.
For the compound `COC(=O)C1=CO[C@@H](O[C@@H]2O[C@H](CO)[C@@H](O)[C@H](O)[C@H]2O)C2C1C(=O)C[C@H]2C` (some centres undefined), the Potency entry in assay [1] and in assay [2] was “inactive” each time.
As to `COc1c2c(c(C)c3c1C(=O)OC3)O[C@@]1(C)CCC3(C(C)(C)O)OC(=O)CC[C@]3(C)[C@H]1C2` (some centres undefined), the Potency entry in assay [1] and in assay [2] was “inactive” each time.
As for `C/C(=C\CCC(C)CCO)C(=O)O[C@@H]1[C@@H](O)[C@H](OC2OC=C(C(=O)O)C3CCC(C)(O)C23)O[C@H](CO)[C@H]1O` (some centres undefined), the Potency entry in assay [1] and in assay [2] was “inactive” throughout.
For `CC(C)(C)NC(=O)[C@@H](c1cccnc1)N(C(=O)c1ccco1)c1ccc(C(C)(C)C)cc1`, the Potency entry in assay [1] and in assay [2] was “inactive” each time.
In the case of `CC(O)(CC(=O)O)CC(=O)OCc1ccc(O[C@@H]2O[C@H](CO)[C@@H](O)[C@H](O)[C@H]2O)cc1` (some centres undefined), the Potency result in assay [1] and in assay [2] was “inactive” each time.
For `C=C1CC[C@@H]2[C@@](C)(CO[C@@H]3O[C@H](CO)C(O)[C@H](O)C3O)[C@H](O)CC[C@@]2(C)[C@@H]1CC/C(C)=C/CO` (some centres undefined), the outcome in assay [1] was “inactive [at 9.29 µM]”. Further, the activity change, negative = cytotoxicity in assay [2] was 5.95% [at 9.29 µM].
For the compound `CCOC(=O)C(CCc1ccccc1)NC1CSC(c2cccs2)CN(CC(=O)O)C1=O` (centres undefined), the Potency entry in assay [1] and in assay [2] was “inactive” in each case.
Regarding `COC(=O)C1=COC(OC2OC(CO)C(O)C(O)C2O)C2C1C=CC2(O)CO` (centres undefined), the Potency result in assay [1] and in assay [2] was “inactive” throughout.
